# Screening results (PubChem)
# Hits are enriched below; roughly 9.2% of the tested compounds scored in any of these assays.
# OTUD3 inh: inhibitors of human OTUD3 deubiquitinase; inhibition, % at 25 µM; OTU domain-containing protein 3 (Homo sapiens), Q5T2D3; 47,000 compounds, 0.7% hits; purified OTUD3, Ub-rhodamine fluorescence, 2 h
# USP7 inh: inhibitors of human USP7 deubiquitinase; Ubiquitin carboxyl-terminal hydrolase 7 (Homo sapiens), Q93009; purified USP7, Ub-rhodamine cleavage fluorescence; inhibition, % at 20 µM; 47,000 compounds, 0.3% hits; AID 1645854, 2021
# USP17 block: inhibitors of human USP17 deubiquitinase. Ubiquitin carboxyl-terminal hydrolase 17-like protein 5 (Homo sapiens), A8MUK1. purified USP17, Ub-rhodamine cleavage fluorescence, 3 h. inhibition, % at 50 µM. 47,000 compounds, 6.5% hits. AID 1645855, 2021
# USP8 inh: inhibitors of human USP8 deubiquitinase | Ubiquitin carboxyl-terminal hydrolase 8 (Homo sapiens), P40818 | purified USP8, Ub-rhodamine cleavage fluorescence, 30 min | inhibition, % at 20 µM | 47,000 compounds, 4.2% hits | AID 1645853, 2021
# UCHL1 inh: inhibitors of human UCHL1 deubiquitinase; inhibition, % at 20 µM; 47,000 compounds, 0.2% hits; purified UCHL1, Ub-rhodamine cleavage fluorescence
# USP10 inh: inhibitors of human USP10 deubiquitinase | purified USP10, Ub-rhodamine fluorescence, 60 min | AID 1645856, 2021 | inhibition, % at 20 µM | 47,000 compounds, 1.1% hits
# Starred values were filed as active, the others as inactive; . = not tested or not shown. No stated cut-off is given here; in the data, active means inhibition above about 30%; inactive means the rest.
SMILES,OTUD3 inh,USP7 inh,USP17 block,USP8 inh,UCHL1 inh,USP10 inh
CCC(Sc1nc2cc(OC)c(OC)cc2c2nc(C)nn12)C(=O)Nc1cccc(C)c1 (configuration not stated),0,4,-1,-1,4,2
Cc1cc(C)nc(NC(=O)c2csnn2)c1,-2,-5,-2,-3,-2,2
Cc1c(C)c2ccc(OCC(=O)NCc3ccncc3)c(C)c2oc1=O,3,5,46*,7,4,0
CCOc1ccc(-c2ccc3nnc(SCC(=O)Nc4ccc(F)cc4)n3n2)cc1,-4,30,.,78*,2,38*
Cn1c(=O)c2c(-c3ccccc3)n(-c3ccc4c(c3)OCCO4)cc2n(C)c1=O,-16,-12,32*,74*,-5,0
O=c1oc(-c2cccs2)ns1,13,3,0,2,2,0
COc1ccc(Nc2nnc(Cc3ccccc3)c(=O)[nH]2)cc1,0,8,12,25,1,11
Cn1c2ccccc2c(=O)c2c(=O)n(Cc3ccccc3)c(-c3ccco3)nc21,1,3,59*,18,8,4
COc1ccccc1CNC(=O)c1ccc(-c2csc(C)n2)cc1,-2,-2,-1,-4,2,0
CC1(C)CC[C@]2(C(=O)O)CC[C@]3(C)C(=CCC4[C@@]5(C)CC[C@H](O)[C@@](C)(CO)C5CC[C@]43C)[C@@H]2C1 (some centres not stated),81*,11,95*,10,1,12
Cc1nnc(SCC(=O)c2ccc3ccccc3c2)n1Cc1ccccc1,-3,-4,0,7,1,0
COc1ccc(C2c3c(-c4ccccc4O)n[nH]c3C(=O)N2Cc2ccncc2)cc1OC (configuration not stated),1,9,0,14,3,0
COc1ccc(S(=O)(=O)N2CCOCC2)cc1NC(=O)C1Cc2ccccc2CN1C(=O)c1ccco1 (configuration not stated),-16,-11,-1,49*,-7,-5
COc1ccc(N2CCN(c3ccc(Cl)cc3[N+](=O)[O-])CC2)cc1,-2,2,13,33*,3,5
O=C(CSc1n[nH]c(-c2ccc(F)cc2)n1)Nc1ccc(F)cc1,-5,-26,-7,1,0,5
COc1ccc(NC(=O)Cn2cc(S(=O)(=O)Cc3ccccc3)c3ccccc32)c(OC)c1,2,11,19,33*,1,15
O=C(Nc1ccc2c(c1)COC2=O)c1ccc(F)cc1,-5,0,19,1,0,1
NS(=O)(=O)c1ccc(CCNC(=O)Cc2cc(-c3ccc(F)cc3F)on2)cc1,3,-2,8,40*,-2,-4
O=C(Cn1cc(S(=O)(=O)Cc2ccccc2)c2ccccc21)NCCC1=CCCCC1,-8,4,-13,-6,2,12
CCc1ccccc1N(CC)C(=O)c1cccc2c1SCCC2=O,16,-5,18,20,-1,-4
COc1cccc2c1OCC(=O)N(c1cccc(C#N)c1)C2,-31,-9,-20,-25,-2,-1
CC(C)(C)c1ccc(C(=O)Nc2ccc(Oc3cccnc3)nc2)cc1,8,2,0,4,5,3
Cc1ccc(NC(=O)CCc2nnc3c(=O)n(-c4ccc(C)c(C)c4)ccn23)cc1,2,3,8,3,0,-1
CCOc1ccc(-n2cc(C(=O)Nc3cnc4ccccc4c3)nn2)cc1,-4,6,43*,2,0,9
O=C(CSc1nnc2ccc(-c3ccccc3)nn12)Nc1ccc(F)cc1,10,2,43*,-20,3,5
SMILES,OTUD3 inh,USP7 inh,USP17 block,USP8 inh,UCHL1 inh,USP10 inh
O=C(COc1ccccc1-c1nnc(-c2ccccc2)o1)Nc1ccccc1F,1,8,46*,9,-1,13
COCCCn1c(C(=O)NCCc2ccccc2)cc2c(=O)n3cccc(C)c3nc21,0,1,71*,-15,0,-3
CCOc1ccc(-n2c(SCC(=O)N3CC(=O)Nc4ccccc43)nnc2-c2ccc(OC)cc2)cc1,-9,2,51*,-2,-1,-3
O=C(Nc1cccc(-c2noc(C3CCC3)n2)c1)C1CC(=O)N(c2ccccc2)C1 (configuration not stated),0,-1,60*,42*,1,11
FC(F)(F)c1nc(SCc2ccccc2)c2cnn(-c3ccccc3)c2n1,0,-7,-14,-11,-2,-5
CN1[C@@H](CCC(=O)N2CCN(c3ccccn3)CC2)CNC(=O)[C@@H]2[C@H]1CCN2C1CCCCC1,1,-14,-55,39*,8,0
Cc1ccc(-n2ccn3c(CCC(=O)NCc4ccccc4)nnc3c2=O)cc1C,3,0,9,-24,-2,-2
O=C1c2ccccc2C2(CCCC2)C(=O)N1Cc1ccccc1,9,-59,33*,49*,3,8
COc1ccc(NC(=O)CSc2nc3ccccc3c3nc(C)nn23)cc1OC,20,6,37*,41*,5,0
CC(C)(C)NC(=O)C1Cc2ccccc2CN1C(=O)c1cc(Cl)cc(Cl)c1 (configuration not stated),-11,-7,-7,0,-1,0
COCC(=O)N1CCCCCC1C1CCN(Cc2nnnn2-c2ccccc2)CC1 (configuration not stated),-1,-1,-27,-89,-3,-1
O=C(c1ccco1)N1CCC2(CC1)CC1(CO2)Nc2ccccc2-n2cccc21 (configuration not stated),-1,-9,80*,67*,16,-5
COc1ccccc1NC(=O)C1CCCN(c2cnc3nccnc3c2)C1 (configuration not stated),-89,-40,-139,-112,-38,-5
O=C(Nc1cccnc1)c1cn(Cc2ccc(F)cc2)cc2c(=O)n(-c3ccccc3)nc1-2,6,3,2,-12,1,3
Cn1c2ccccc2c(=O)c2c(=O)n(Cc3ccccc3)c(-c3ccc(C(C)(C)C)cc3)nc21,-7,8,50*,5,0,11
O=C1CC(C(=O)NCCc2ccccc2)n2c(nc3ccccc32)N1 (configuration not stated),-1,5,1,43*,-1,17
